# AID504770 = growth inhibition of E. coli YBA685, primary screen, V. cholerae RctB inhibitors; E. coli YBA685 rctB-dependent plasmid, OD600 growth, 3 h; hits give low values; z-score (test concentration not listed); 0.27% of 130,000 active; AID 504770, 2011; in the data active means z-score below about -2, passing the limit was not always enough
# MenB inh = M. tuberculosis MenB inhibitors, primary screen, biochemical, absorbance. 1,4-dihydroxy-2-naphthoyl-CoA synthase (Mycobacterium tuberculosis (strain ATCC 25618 / …. MenB enzyme assay, absorbance read-out. inhibition, % (concentration not given with the values). 0.43% of 100,000 active; in the data active means inhibition above about 21%, passing the limit was not always enough
# Mtb MbtI inh = MbtI salicylate synthase inhibitors, primary screen, biochemical, fluorescence intensity | AID 493033, 2011 | purified MbtI enzyme, fluorescence intensity read-out | 0.89% of 100,000 active | inhibition, % (no concentration beside the values) | P9WFX0; in the data active means inhibition mostly above about 56%, no sharp cut-off; inactive means mostly below about 77%
# Polio RdRp inh = poliovirus RdRp elongation inhibitors, primary screen, biochemical, fluorescence polarization, total intensity. % elongation, % (compound at 16.7 µg/mL). 0.66% of 150,000 active. Genome polyprotein (Poliovirus type 1 (strain Mahoney)), P03300. poliovirus polymerase elongation; hits give low values; in the data active means % elongation below about 90%
# Target sequence (P03300 1749-2209 limits assumed): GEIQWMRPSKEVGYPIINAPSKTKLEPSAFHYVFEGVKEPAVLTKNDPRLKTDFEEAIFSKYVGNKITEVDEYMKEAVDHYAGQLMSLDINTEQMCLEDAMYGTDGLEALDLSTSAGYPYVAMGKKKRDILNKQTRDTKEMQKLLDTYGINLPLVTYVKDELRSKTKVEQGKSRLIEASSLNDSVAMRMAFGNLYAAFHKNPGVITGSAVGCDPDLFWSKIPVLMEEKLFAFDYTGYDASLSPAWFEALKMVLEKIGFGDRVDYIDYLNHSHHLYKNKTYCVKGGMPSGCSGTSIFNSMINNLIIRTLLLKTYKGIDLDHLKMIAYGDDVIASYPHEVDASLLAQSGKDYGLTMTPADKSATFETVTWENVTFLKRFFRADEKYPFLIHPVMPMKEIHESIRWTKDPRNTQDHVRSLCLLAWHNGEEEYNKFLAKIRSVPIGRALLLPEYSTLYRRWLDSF
# * hit, by the source's call; i = inactive; . = no result shown. In the library only some 1.5% were active in any assay of this set; here they are far more common.
SMILES,AID504770,MenB inh,Mtb MbtI inh,Polio RdRp inh
c1ccc2c(c1)CCN(Cc1ccsc1)C2,1.1,3,-7,100
Cn1cc(C(=O)CSc2nnc(-c3ccoc3)c(-c3ccoc3)n2)c2ccccc21,0.05,-38,44,101
CC(C)N(Cc1nnc(-c2ccccc2Cl)o1)C(=O)C1=CC=CN2CCS(=O)(=O)N=C12,0.1,7,103,103
CC1=CCC2COC(c3ccccn3)C1C2 (stereo not given),-0.65,-7,-10,97
CCCNC(=O)N(C)c1ncnnc1NC,-0.4,29*,-4,100
O=C1NC(c2cccc(O)c2O)Nc2sc3c(c21)CCC3 (stereo not given),1.5,-51,0,113
CN1CCN(C(=O)CCN2C(=O)/C(=C/c3ccc(Cl)cc3)SC2=S)CC1,-0.05,-18,-8,103
CCCN=C1NN=C(c2cc(C)n(Cc3ccc4c(c3)OCO4)c2C)CS1,-1.2,-9,-1,108
CN1C(=S)N(C2CCCCC2)C(=O)/C1=C/c1ccc(N2CCCC2)cc1,-0.25,0,-3,119
CCSc1ccc(SC#N)s1,-5.2*,-76,54,95
COc1ccc2c(CNCC3CCCO3)c(C(=O)O)n(Cc3ccc(C)cc3)c2c1 (stereo not given),0.5,10,-16,101
O=C(O)CN=C1NC2(CCCC2)Cc2ccccc21,1.3,34*,-1,100
Cc1cccc2nc(-c3cc4ccccc4s3)oc(=O)c12,1.4,.,.,.
c1ccc(CCc2nn3c(COc4ccccc4)nnc3s2)cc1,-1,-34,76*,99
CCN1CCN(CC2CCCCC2)CC1,1.5,34*,8,100
CC(NC(=O)CN1C2CCC1CC(=O)NC2)c1ccccc1 (stereo not given),1.6,29*,0,100
NC(=S)CC(=O)Nc1ccccc1,-0.05,-36,93*,101
COc1ccc(CCN2COc3ccc4c5c(oc4c3C2)C(=O)c2ccccc2C5=O)cc1OC,0.1,-13,2,98
CC(C)CNc1n[nH]c(=S)s1,-0.1,-33,96*,99
N#Cc1ccc(-c2ccccc2)[nH]c1=O,-0.9,-22,i,100
O=C(O)C1C2C=CC(C2)C1C(=O)N1CCN(Cc2ccccc2)CC1 (stereo not given),0.05,-28,-1,80*
N#Cc1c(Nc2ccccc2)s[nH]c1=O,-2.6*,13,22,115
Cc1nc(CSc2nncs2)cs1,-0.3,-40,80*,83*
COC(=O)c1sc(NC(=O)COc2ccc(OC)cc2)c(C#N)c1C,-0.5,-20,.,83*
Cc1nc2c3ccccc3nc(NNC(=O)CCC(=O)N3CCN(c4cccc(Cl)c4)CC3)n2n1,.,.,.,135
SMILES,AID504770,MenB inh,Mtb MbtI inh,Polio RdRp inh
c1ccc(OCc2nn3c(-c4ccccc4)nnc3s2)cc1,0.55,-45,86*,96
CS(=O)(=O)CS(=O)(=O)NNc1ncc(C(F)(F)F)cc1Cl,-0.95,-25,57*,104
CC(C)(C)Sc1ccc(C(=O)O)s1,-0.3,.,57*,.
CC(C)Nc1nc2ccccc2n2cnnc12,-0.4,.,.,.
CCOC(=O)c1csc(Cc2c(Cl)cccc2Cl)n1,0.4,.,.,.
CCOc1ccc(-c2nnc3ccc(SCC)nn23)cc1,-1.1,.,.,.
Cc1ccc(C2=NS(=O)(=O)N(C)C(C(=O)Nc3sc4c(c3C(N)=O)CCCC4)=C2)cc1,-0.15,-67,58*,94
O=C(NCCN1CCCCC1)Nc1c[nH]c2c(Cl)cccc2c1=O,0.3,1,72,100
CCOc1cc(C(=O)O)c(N)cc1OC,-0.35,12,100,87*
Cc1cc(N)cc2[nH]c(-c3ccc(N)cc3)nc12,0.8,-7,.,66*
COc1ccc(-c2noc(=O)n2Cc2cccc(C)c2)cc1,0.35,11,-4,103
CCNS(=O)(=O)c1ccc(S(=O)(=O)N(Cc2ccccn2)C2CCCCC2)cc1,-0.6,-24,-13,105
O=C(Cn1cnc2ccccc2c1=O)N1CCCCCC1,1.4,33*,5,100
CCOC(=O)c1ccc(N)cc1,0,-8,-2,102
O=C1c2ccccc2-c2onc3ccc(Oc4c(F)c(F)c(F)c(F)c4F)c1c23,-2.2*,3,-5,102
Cn1c(CSc2cc(C(F)(F)F)nc3ccccc23)n[nH]c1=S,-0.9,4,65*,100
O=c1c2c(nc3cc(-c4ccco4)[nH]n13)CCCC2,0.35,33*,89,104
CC1CCCCN1C(=O)c1ccccc1NS(=O)(=O)c1ccc(F)cc1 (stereo not given),-0.1,41*,-3,101
CC(C)NS(=O)(=O)c1ccc(OCC(=O)NCc2ccco2)cc1,-0.7,.,-12,.
O=C(CN1C(=O)c2cccc3cccc1c23)N1CCCCC1,-1.2,.,.,.
N/C(=N\O)c1ccccn1,-0.1,3,-4,104
COc1ccc(NC(=O)C(C)n2nnc3sc(-c4ccccc4)cc3c2=O)cc1Cl (stereo not given),.,.,.,76*
Cc1c(N=Cc2cc(Br)cc(Br)c2O)cccc1C(=O)O,-0.7,-56,-13,88*
O=C(/C=C/c1ccco1)OC(C(=O)c1ccccc1)C(=O)c1ccccc1,-0.8,-47,-3,103
CCOC(=O)N1CCN(Cn2c(=S)sc3ccccc32)CC1,-0.55,-37,89*,107
SMILES,AID504770,MenB inh,Mtb MbtI inh,Polio RdRp inh
CCOc1cc(S(=O)(=O)NCCc2ccc(OC)c(OC)c2)c(OCC)cc1-n1cnnn1,1.9,44*,-18,103
COc1ccc(CCNC(=O)Cn2cnc3c(cnn3-c3ccccc3)c2=O)cc1OC,-3.6*,.,.,.
O=C(CCN1N=C(c2ccccc2)CCC1=O)NCCCN1CCCCCC1,0.1,4,-1,104
COC(=O)C1(c2ccccc2)NC(c2ccccc2C)C2C(=O)N(C)C(=O)C21 (stereo not given),-0.35,-54,-8,102
Cn1c(=O)[nH]c(=O)c2c1nc(NNC=O)n2Cc1ccc(Cl)cc1,-2,-1,-10,102
O=C(CS(=O)(=O)Cc1ccccc1)Nc1ccc2c(c1)OCO2,-0.95,-16,7,103
O=C(O)CCN1CCCC1,-0.3,8,-6,100
Cn1c(C2CC2)n[nH]c1=S,2,-52,17,108
CC1c2cccc(O)c2CC2=C(O)C3(O)C(O)=C(C(N)=O)C(=O)C(N(C)C)C3C(O)C21 (stereo not given),-4.1*,-78,.,92
O=C(Nc1cc(C(F)(F)F)cc(C(F)(F)F)c1)C(=S)N1CCCCC1,0.9,1,.,76*
O=c1c2ccccc2n2c(=O)[nH]nc2n1Cc1ccc(F)cc1,0.65,-6,3,98
CCN(CC1COc2ccccc2O1)C(=O)c1ccc2c(c1)SC1=NS(=O)(=O)CCN12 (stereo not given),1.2,-33,7,84*
COc1ccc(C(C2=C(O)CC(C)(C)CC2=O)c2c(C)[nH]c3ccccc23)cc1 (stereo not given),0.8,-21,-191,100
CN(C)c1nc(-c2ccccc2)c(CC(=O)O)s1,0,12,15,92
O=S(=O)(c1ccc(I)cc1)N1CCCCCC1,-1.1,-19,1,102
